Screening results (PubChem BioAssay)
Only some compounds are listed: those with a hit (about 4.7% of all), similar ones and a draw of the others.
TIM10 inh: growth inhibitors of TIM10 yeast strain; S. cerevisiae TIM10 strain growth, BacTiter-Glo luminescence, 24 h; inhibition, % at 10 µM; actives 1.4% (n = 330,000);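 active = inhibition of 40% or more at the single tested concentration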;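 note: wild-type TIM10 isogenic control strain grown at permissive 25 °C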
PfHsp90 yeast 2: inhibits growth of yeast expressing Plasmodium falciparum Hsp90; AID 504621; S. cerevisiae expressing PfHsp90, BacTiter-Glo ATP, 48 h; yeast lacking PDR1 and PDR3 efflux regulators; inhibition, % at 9.4 µM; actives 0.32% (n = 310,000);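 active = every replicate shows inhibition above about 80%, whatever the replicate mean, limit read from the data; inconclusive = mean inhibition reaches the set limit but some replicate falls short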;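 note: 0% = DMSO neutral controls and 100% = 20 µM radicicol positive controls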
tim10-1 inh: growth inhibitors of tim10-1 mutant yeast; inhibition, % at 20 µM; S. cerevisiae tim10-1 ts strain growth, BacTiter-Glo, 24 h; AID 463190; actives 2.2% (n = 330,000);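 active = inhibition of at least 40%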;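 note: mutant grown at 25 °C; 0% = DMSO wells with yeast and 100% = wells holding no yeast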
tim23-1 inh: tim23-1 yeast growth inhibition; inhibition, % at 20 µM; actives 1.3% (n = 330,000); S. cerevisiae tim23-1 growth, BacTiter-Glo luminescence, 24 h;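 active = growth inhibition of the mutant yeast at or above 50%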;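 note: temperature-sensitive mutant grown at 25 °C; plate controls were DMSO-treated mutant yeast for no effect and medium wells lacking yeast for full effect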
SKKanGAS inh: SKKanGAS growth inhibition; S. pyogenes SKKanGAS, kanamycin growth, BacTiter-Glo, 6 h; inhibition, % at 7.5 µM; actives 1.3% (n = 300,000); AID 1662;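 active = mean replicate score, as percent of positive control median, at least 50; inconclusive = mean below 50 but one replicate at or above 50; inactive = mean and every replicate below 50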;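 note: strain carries kanamycin resistance gene driven by streptokinase promoter and grows in 40 µg/ml kanamycin; loss of luminescence reflects streptokinase promoter inhibition or plain growth inhibition; 0% = median of DMSO wells and 100% = positive control at its reference dose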
EBI2 block: EBI2 (human) antagonism | AID 651636 | inhibition, % at 5 µM | EBI2 beta-arrestin recruitment, luminescence, 7a,25-OHC stimulated | actives 0.81% (n = 360,000) | P32249; in the data active = inhibition above about 38%;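 note: enzyme fragment complementation signal reports receptor beta-arrestin coupling in cells; 0% = agonist plus DMSO wells and 100% = wells without agonist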
Target sequence (P32249 whole entry, looked up, the tested form may be a part): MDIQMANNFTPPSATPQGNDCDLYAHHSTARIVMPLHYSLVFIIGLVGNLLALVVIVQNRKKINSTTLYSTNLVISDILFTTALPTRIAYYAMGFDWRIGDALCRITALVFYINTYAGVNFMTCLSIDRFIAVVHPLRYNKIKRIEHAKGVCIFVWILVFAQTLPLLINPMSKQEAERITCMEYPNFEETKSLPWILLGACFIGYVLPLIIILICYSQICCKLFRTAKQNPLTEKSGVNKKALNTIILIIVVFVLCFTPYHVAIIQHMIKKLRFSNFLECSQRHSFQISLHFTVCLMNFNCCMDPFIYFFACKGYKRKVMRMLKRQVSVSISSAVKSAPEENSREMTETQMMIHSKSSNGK
tim10-1 conf: confirmation of tim10-1 mutant yeast growth inhibitors; shares compounds with tim10-1 inh; S. cerevisiae tim10-1 ts strain growth, BacTiter-Glo, 24 h; inhibition, % at 20 µM; actives 56% (n = 7,400); AID 463213;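 active = inhibition of yeast growth at or above a set limit in either of two repeat tests at 20 µM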;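 note: tim10-1 mutant grown at permissive 25 °C to find synthetic lethal compounds; 0% = DMSO yeast wells and 100% = medium wells without yeast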
tim10 confirm: confirmation of TIM10 yeast growth inhibitors; shares compounds with TIM10 inh; inhibition, % at 10 µM; S. cerevisiae tim10 strain growth, BacTiter-Glo luminescence, 24 h; actives 63% (n = 4,600);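 active = inhibition of yeast growth at or above a set limit in either of two replicates at 10 µM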;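 note: this counterscreen used the strain with wild-type TIM10; 0% = yeast with DMSO and 100% = medium wells lacking yeast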
tim23-1 confirm: confirmation of tim23-1 mutant yeast growth inhibitors | actives 83% (n = 4,400) | inhibition, % at 20 µM | AID 463218 | S. cerevisiae tim23-1 growth, BacTiter-Glo luminescence, 24 h | shares compounds with tim23-1 inh;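 active = inhibition above about 39% in either of two replicate wells at 20 µM, limit read from the data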;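 note: temperature-sensitive tim23-1 mutant grown at 25 °C; 0% = DMSO wells with yeast and 100% = medium wells without yeast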
An asterisk follows results filed as active; ? = inconclusive; . = not tested or not shown.

SMILES	TIM10 inh	PfHsp90 yeast 2	tim10-1 inh	tim23-1 inh	SKKanGAS inh	EBI2 block	tim10-1 conf	tim10 confirm	tim23-1 confirm
CCc1ccccc1NC1Nc2cc(C)nn2S1 (configuration not stated)	7	-36	27	27	-12	-5	.	.	.
c1ccc2c(c1)ncn2CCOCCOCCn1cnc2ccccc21	-3	-11	2	-6	3	0	.	.	.
CCOC(=O)C1=C(COC(=O)c2ccc(Cl)nc2)NC(=O)NC1C (configuration not stated)	.	1	.	.	.	-11	.	.	.
O=C1OC(c2ccc(O)cc2)(c2ccc(O)cc2)c2ccccc21	13	-11	8	-1	5	4	.	.	.
N/C(=N\OC(=O)c1cccs1)C1(c2ccc(Cl)cc2Cl)CC1	66*	-23	50*	74*	-5	7	45*	76*	73*
Cc1csc(NC(=O)CSc2nccn2C)n1	-5	-6	-19	-3	-5	-10	.	.	.
COc1ccc(C(=O)O/N=C(\N)c2ccc(OC)c(OC)c2)cc1	49*	-1	73*	53*	-2	18	78*	40*	64*
Cc1ccc(O)c(N=Cc2cc(Cc3ccccc3)cc([N+](=O)[O-])c2O)c1	37	101*	52*	51*	5	-8	29	.	61*
CCNC(=O)c1ccc2c(c1)C1C3CCC(C3)C1C(c1ccccc1)N2 (configuration not stated)	41*	-13	59*	63*	3	-7	55*	43*	65*
CCOc1ccccc1CNC(=O)CN1C(=O)CSc2ccc(S(=O)(=O)N3CCOCC3)cc21	-8	18	12	9	-6	-6	.	.	.
Cc1ccc(C(=O)OCc2nnc(-c3ccccc3)o2)s1	15	.	29	32	16	-7	.	.	.
CC(C)NC(=S)N/N=C/c1cc(Br)ccc1O	55*	-41	39	55*	62*	-9	.	-10	-6
Cc1cc(C)c2cc(C)c(SCC(=O)NCc3ccco3)nc2c1	32	-13	44*	50*	0	-4	43*	.	56*
CC(C1CC1)N(Cc1ccccc1)C(=S)Nc1cccc(C(F)(F)F)c1 (configuration not stated)	53*	-50	49*	47	-1	1	48*	0	.
CCCC(=O)c1ccc(N2CCN(C(=O)c3ccccc3Br)CC2)c(F)c1	28	-13	46*	52*	8	0	38*	.	47*
CN(C)Cc1nnnn1-c1ccccc1	18	-3	3	0	4	-14	.	.	.
CCc1nccn1-c1cc(C(C)(C)C)nc2c(-c3ccc(Cl)cc3)cnn12	25	-6	38	20	8	20	.	.	.
O=C1NC(=O)C(=Cc2ccccc2[N+](=O)[O-])S1	.	-16	.	.	.	-1	.	.	.
Cc1nc2ccccc2n1C(=O)c1ccc(Cl)cc1[N+](=O)[O-]	23	-26	48*	50*	1	-5	33*	.	39*
CCc1ccc2oc(-c3cc(N)ccc3Cl)nc2c1	50*	-19	44*	56*	3	2	27	23	47*
COc1ccc(OCc2cc(/C=N\NC(=O)c3ccccc3)ccc2OC)cc1	34	-5	49*	52*	8	10	31	.	45*
O=C(CSCc1nc2c(nnn2Cc2ccc(F)cc2)c(=O)[nH]1)Nc1cccc(C(F)(F)F)c1	5	.	1	9	1	-1	.	.	.
CCn1ncc([N+](=O)[O-])c1C(=O)Nc1nc2cccc(C)c2s1	32	-12	47*	51*	12	-11	24	.	50*
CCCc1c(NC(=O)Nc2ccc(Cl)cc2Cl)cnn1-c1ccccc1	-14	1	-13	-7	1	5	.	.	.
COc1ccc(OC)c(C(C[N+](=O)[O-])c2c(C)cc3ccccn23)c1 (configuration not stated)	66*	-7	45*	85*	-8	-17	61*	82*	91*
SMILES	TIM10 inh	PfHsp90 yeast 2	tim10-1 inh	tim23-1 inh	SKKanGAS inh	EBI2 block	tim10-1 conf	tim10 confirm	tim23-1 confirm
Nc1ccc2oc(-c3cc(Br)ccc3Cl)nc2c1	41*	-3	54*	59*	-7	0	41*	36*	55*
CCCOc1ccccc1/C=C(\C#N)C(=O)Nc1cccnc1	54*	2	73*	85*	4	-30	48*	46*	71*
Clc1ccc(N=c2ssnc2Cl)cc1	35	104*	54*	63*	-6	30	66*	.	88*
c1ccc(-n2cnc3cc(NCc4cccs4)ccc32)cc1	52*	-4	46*	51*	18	-11	33*	46*	70*
CC(=O)Oc1cccc(/C=c2\sc3nc(-c4ccco4)nn3c2=O)c1	16	-2	54*	61*	-4	-2	43*	.	63*
CC(C)(C)c1ccc(NC(=O)N2CCCN(c3ccc([N+](=O)[O-])cn3)CC2)cc1	43*	6	43*	61*	5	1	50*	42*	57*
CCN(C[C@H]1N[C@@](Cc2ccccc2)(C(=O)OC)[C@H]2C(=O)N(Cc3ccccc3)C(=O)[C@@H]12)C(=O)Nc1ccc(C(F)(F)F)cc1	72*	4	76*	70*	.	16	81*	69*	75*
S=C(NCc1ccco1)Nc1ccc(Oc2ccc(Cl)cc2)cc1	38	14	46*	63*	25	20	60*	.	76*
N/C(=N\OC(=O)c1cccc(F)c1)c1ccccn1	16	45	2	16	8	-12	.	.	.
Cc1ccc(S(=O)(=O)N2CCC(C(=O)NNC(=O)c3ccccc3O)CC2)cc1C	6	-18	3	9	0	9	.	.	.
CC1CC(C)(C)N2C(=O)C3(Nc4ccccc4S3)c3cccc1c32 (configuration not stated)	47*	19	61*	58*	14	-6	54*	61*	62*
Cc1ccc(C(=O)O/N=C(\N)c2ccccn2)cc1	35	54	38	38	4	-12	.	.	.
CCOC(=O)CCC(NC(=O)CCCCCCCC(=O)NC(CCC(=O)OCC)C(=O)OCC)C(=O)OCC (configuration not stated)	1	6	3	12	5	-15	.	.	.
O=C(Oc1ccc2c3c(c(=O)oc2c1)CCCC3)c1cccs1	21	-9	-2	13	20	5	.	.	.
